Hits are enriched below; roughly 7.9% of the tested compounds scored in any of these assays.
MITF inhib = MITF inhibition; TRPM1 promoter luciferase, luminescence, 24 h; inhibition, % (test concentration not listed); 0.28% of 37,000 active; AID 2240; in the data active = inhibition above about 85%; inconclusive = no clear call, values can overlap the other calls; inactive = below about 68%;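 also: human melanocyte line stably carrying TRPM1 promoter luciferase reporter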
NOMO-1 viab = STK33 inhibitor candidate reducing NOMO-1 cell viability; 7.5% of 37,000 active; inhibition, % (no concentration beside the values); NOMO-1 AML viability, CellTiter-Glo luminescence, 72 h; in the data active = inhibition above about 80%; inconclusive = no clear call, values can overlap the other calls
Hedgehog inh = blocks Sonic Hedgehog signaling. Shh-LIGHT2 Gli-luciferase reporter, 30 h. 2.1% of 22,000 active. AID 2313. inhibition, % (test concentration not listed);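 active = mean inhibition across valid replicates above about 65%, limit read from the data; inconclusive = mean under the limit, yet half or more replicates past it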;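 also: pathway switched on by Shh-conditioned medium diluted 1 in 25 in low serum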
PD-1 reversal = reversal of PD-1 mediated T-cell inhibition | activation, % (no concentration beside the values) | 29,000 tested, under 10 active | primary human CD4 T cells, PD-L1 beads, CellTiter-Glo 96 h | AID 2316; call rule not given here
Of the large screens only hits and unclear results are named; the others gave an inactive call; ! = not active in a repeat.

C[C@H](CO)N1C[C@H](C)[C@H](CN(C)S(=O)(=O)c2ccccc2)Oc2ccc(NC(=O)Nc3ccc(F)cc3)cc2CC1=O	NOMO-1 viab 95
COC(=O)c1ccccc1NC(=O)c1ccc(NC(=O)COc2ccccc2C)cc1	NOMO-1 viab inconclusive (no result: Hedgehog inh)
CCOC(=O)c1cnc2ccc(OCC)cc2c1NC(C)CC (stereo unspecified)	NOMO-1 viab 117
CSC1=C(C#N)C(=O)NC(c2ccc(Cl)cc2)S1 (stereo unspecified)	NOMO-1 viab 116
C[C@H](CO)N1C[C@H](C)[C@H](CN(C)C(=O)Nc2ccc(F)cc2)Oc2ccc(NC(=O)Nc3ccc(C(F)(F)F)cc3)cc2CC1=O	none (no result: PD-1 reversal)
COC(=O)c1ccc(Cl)c(NC(=O)CSc2nc(C)cc(C(F)(F)F)n2)c1	none (no result: Hedgehog inh, PD-1 reversal)
O=C(/C=C/c1ccc(O)cc1)CC(=O)/C=C/c1ccc(O)cc1	NOMO-1 viab 108
C[C@@H]1CC[C@H](O)/C=C/C(=O)O[C@H](C)CC[C@H](O)/C=C/C(=O)O1	NOMO-1 viab 108
COC(=O)c1ccc([C@H]2C(C#N)=C(N)C(C#N)(C#N)C3=CCC(C(C)(C)C)C[C@@H]32)cc1 (stereo partly specified)	NOMO-1 viab 116, Hedgehog inh 84
CC(C)NC(=O)Nc1ccc2c(c1)CC(=O)N([C@H](C)CO)C[C@H](C)[C@H](CN(C)C(=O)Nc1ccc(F)cc1)O2	Hedgehog inh 77 (no result: PD-1 reversal)
COc1ccc(NC(=O)Nc2ccc3c(c2)C(=O)N([C@H](C)CO)C[C@H](C)[C@H](CN(C)Cc2ccncc2)OCCCC[C@@H](C)O3)cc1	none
C[C@@H]1CCCCO[C@@H](CN(C)Cc2ccc3c(c2)OCO3)[C@@H](C)CN([C@H](C)CO)C(=O)c2cc(NC(=O)Nc3ccc(C(F)(F)F)cc3)ccc2O1	NOMO-1 viab 113 (no result: Hedgehog inh)
COc1cc(C)c(Br)cc1S(=O)(=O)NCC1CCCO1 (stereo unspecified)	none (no result: Hedgehog inh, PD-1 reversal)
C[C@H]1CN([C@@H](C)CO)C(=O)c2cccc(NC(=O)c3nc4ccccc4s3)c2O[C@@H]1CN(C)Cc1ccc2c(c1)OCO2	none (no result: PD-1 reversal)
C[C@@H]1CN([C@@H](C)CO)C(=O)c2cc(NC(=O)Nc3ccc4c(c3)OCO4)ccc2O[C@H]1CN(C)Cc1ccccc1	none (no result: PD-1 reversal)
N/C(=N\O)c1ccc(Cl)cc1	none
C[C@H]1CN([C@@H](C)CO)C(=O)Cc2cc(NC(=O)CCCCCC(=O)Nc3ccccc3N)ccc2O[C@H]1CN(C)Cc1ccc(-c2ccccc2)cc1	NOMO-1 viab 142.3 (no result: Hedgehog inh)
Cc1cccc(NC(=O)CSc2cn(CCNC(=O)c3ccc(F)cc3)c3ccccc23)c1C	none
COc1ccc(NC(=O)C(C)NS(=O)(=O)c2ccc(F)cc2)cc1Cl (stereo unspecified)	none (no result: Hedgehog inh)
COc1cccc([C@H]2C(C#N)=C(N)C(C#N)(C#N)C3=CCC(C)C[C@@H]32)c1 (stereo partly specified)	NOMO-1 viab 127
Oc1c(C(c2ccncc2)N2CCCC2)ccc2cccnc12 (stereo unspecified)	NOMO-1 viab 143
COc1ccc(NC(=O)Nc2cccc3c2O[C@H](CN(C)Cc2ccc(C(F)(F)F)cc2)[C@@H](C)CN([C@@H](C)CO)C3=O)cc1	NOMO-1 viab 85
Cc1cc(C)c2nc(-c3ccccn3)cc(C(=O)NCc3ccc(S(N)(=O)=O)cc3)c2c1	NOMO-1 viab 112.5 (no result: Hedgehog inh, PD-1 reversal)
C[C@@H]1CN([C@@H](C)CO)C(=O)c2cccc(NC(=O)Nc3ccc4c(c3)OCO4)c2O[C@H]1CN(C)Cc1ccc(C(F)(F)F)cc1	NOMO-1 viab 109
C[C@@H]1CN([C@H](C)CO)C(=O)Cc2cc(NC(=O)Nc3ccccc3)ccc2O[C@@H]1CN(C)Cc1ccc(C(=O)Nc2ccccc2N)cc1	NOMO-1 viab 108 (no result: Hedgehog inh)
CC[C@]1(O)C[C@H]2CN(CCc3c([nH]c4ccccc34)[C@@](C(=O)OC)(c3cc4c(cc3OC)N(C=O)[C@H]3[C@@](O)(C(=O)OC)[C@H](OC(C)=O)[C@@]5(CC)C=CCN6CC[C@]43[C@@H]65)C2)C1	NOMO-1 viab 94, Hedgehog inh 71
COc1ccc(-n2ncc(NC(=O)Nc3ccc4c(c3)OCCCO4)c2C)cc1	Hedgehog inh inconclusive
Cc1ccc(-n2c(SCC(=O)Nc3ccccc3-c3ccccc3)nc3ccccc3c2=O)cc1	none (no result: Hedgehog inh)
CCN(CC(=O)Nc1cccc(C(F)(F)F)c1)S(=O)(=O)c1ccc(C)cc1	none (no result: Hedgehog inh, PD-1 reversal)
COc1ccc(CN(C)C[C@@H]2Oc3c(NC(=O)Nc4ccc(C(F)(F)F)cc4)cccc3C(=O)N([C@@H](C)CO)C[C@@H]2C)cc1	none (no result: PD-1 reversal)
COc1ccc(CN(C)C[C@H]2Oc3c(NC(=O)Nc4ccc(C(F)(F)F)cc4)cccc3C(=O)N([C@@H](C)CO)C[C@@H]2C)cc1	NOMO-1 viab 101, Hedgehog inh inconclusive
COc1ccc(C(OC(=O)c2ccccc2)c2nccc3ccccc23)cc1 (stereo unspecified)	NOMO-1 viab 105 (no result: Hedgehog inh)
C[C@@H]1CN([C@H](C)CO)C(=O)c2cc(NC(=O)NC3CCCCC3)ccc2O[C@@H]1CN(C)Cc1ccc(C(=O)Nc2ccccc2N)cc1	NOMO-1 viab 99 (no result: Hedgehog inh)
CCOc1ccc(C(=O)NC2CCCCC2)cc1	none
Cc1ccc(S(=O)(=O)Nc2ccc3c(c2)CC(=O)N([C@H](C)CO)C[C@@H](C)[C@H](CN(C)CC2CCCCC2)O3)cc1	NOMO-1 viab 83.6
C[C@@H]1CN([C@H](C)CO)C(=O)Cc2cc(NC(=O)Cc3ccccc3)ccc2O[C@@H]1CN(C)Cc1ccc(Oc2ccccc2)cc1	NOMO-1 viab 115.6
CSc1sc(-c2ccn[nH]2)c(-c2ccco2)c1C#N	none
O=C(Nc1cc(S(=O)(=O)c2ccccc2)cs1)c1ccc(Cl)cc1	NOMO-1 viab 92
C[C@H](CO)N1C[C@H](C)[C@H](CN(C)Cc2ccccc2)Oc2ccc(NC(=O)Nc3cccc4ccccc34)cc2CC1=O	none
C[C@@H]1CCCCO[C@@H](CN(C)CC2CC2)[C@@H](C)CN([C@H](C)CO)C(=O)c2cc(NC(=O)Nc3ccc(C(F)(F)F)cc3)ccc2O1	NOMO-1 viab 118.9
C[C@H](CO)N1C[C@H](C)[C@H](CN(C)Cc2ccc(C(=O)Nc3ccccc3N)cc2)Oc2ccc(NS(=O)(=O)c3cccs3)cc2CC1=O	NOMO-1 viab 128 (no result: Hedgehog inh)
COC(=O)C1=C(C)NC(C)=C(C(=O)OCCN(C)Cc2ccccc2)C1c1cccc([N+](=O)[O-])c1 (stereo unspecified)	NOMO-1 viab 142!
Cc1ccc(S(=O)(=O)Nc2ccc3c(c2)CC(=O)N([C@H](C)CO)C[C@H](C)[C@H](CN(C)Cc2ccc(Oc4ccccc4)cc2)O3)cc1	NOMO-1 viab 111
C(=N\n1cnnc1)/c1ccco1	none
COc1ccc(S(=O)(=O)N(C)C[C@H]2Oc3ccc(NC(=O)Nc4ccc(C(F)(F)F)cc4)cc3CC(=O)N([C@H](C)CO)C[C@H]2C)cc1	none
Cc1cccc(C(=O)N(CC#N)CC#N)c1	none
O=C(CSc1nc(-c2ccccc2)c(-c2ccccc2)[nH]1)Nc1ccc(F)cc1	NOMO-1 viab inconclusive (no result: Hedgehog inh)
C[C@H](CO)N1C[C@H](C)[C@H](CN(C)Cc2ccc(Oc3ccccc3)cc2)Oc2ccc(NC(=O)Nc3cccc4ccccc34)cc2CC1=O	none
